Rows were chosen to be rich in hits. Some 3.6% of all compounds tested hit in one or more screens of this group.
GALK inhibitor: inhibitors of human galactokinase (GALK); P51570; recombinant GALK, Kinase-Glo ATP luminescence, 1 h; Potency, µM (titrated, usually from 57.5 µM), for inactives: at the highest dose activity, negative = inhibition, most hits filed as inhibitors; 44,000 tested, under 10 active;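 further: plate controls were full GALK reaction for no effect and reaction lacking GALK for full effect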
Target sequence (P51570 whole entry, looked up): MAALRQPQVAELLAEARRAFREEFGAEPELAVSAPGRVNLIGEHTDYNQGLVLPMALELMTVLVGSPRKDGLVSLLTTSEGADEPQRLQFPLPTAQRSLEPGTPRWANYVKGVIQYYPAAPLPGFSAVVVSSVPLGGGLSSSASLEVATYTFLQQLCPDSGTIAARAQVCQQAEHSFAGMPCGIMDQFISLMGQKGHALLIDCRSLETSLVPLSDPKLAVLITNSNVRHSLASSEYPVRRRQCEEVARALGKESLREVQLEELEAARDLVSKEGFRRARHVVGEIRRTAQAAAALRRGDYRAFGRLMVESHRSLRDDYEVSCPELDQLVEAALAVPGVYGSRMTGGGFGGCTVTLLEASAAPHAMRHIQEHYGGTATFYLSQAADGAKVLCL
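Reactions with and without enzyme served as controls. GALK at 5 nM phosphorylates 100 uM galactose using 35 uM ATP (HEPES pH 8.0, Mg2+) for 1 h at RT, with luminescence read 10 min after adding Kinase-Glo Plus.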
B2AR arrestin ag: beta-arrestin recruitment by human beta2-adrenergic receptor ligands | P07550 | HTLA Tango cells, beta-arrestin recruitment, luciferase luminescence, 18 h | Potency, µM (series often up to 46.1 µM), actives largely listed as activators | 44,000 tested, under 10 active;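 further: potency means the concentration at half of the fitted maximal effect; 0% = DMSO and full agonism = EC100 isoproterenol or metaproterenol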
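Receptor–beta-arrestin recruitment read by tTA-responsive luciferase: compound titrations (up to 46 µM) incubated 18 h with Tango cells, then luminescent substrate 15 min at room temperature. Concentration-response fits classified by r2, efficacy and activity.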
DRV1 agonist: GPR32 (DRV1) agonism, beta-arrestin recruitment | AID 1346428 | 48,000 compounds, 2.5% hits | CHO-K1 GPR32 beta-arrestin PathHunter luminescence, 90 min; zero percent set by DMSO-only wells | O75388 | activation, % at 76.9 µM;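 active means activation of at least 60% and not above a set upper limit, about 1 call in 100 departs from these limits; inconclusive means activation of 40% to 60%, or above that upper limit; inactive means activation under 40%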; further: 0% is about no effect
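Beta-arrestin recruitment read-out: luminescence from complemented beta-Gal in CHO-K1 GPR32 PathHunter cells, measured 1 h after detection reagent at ambient temperature following 90 min compound exposure at 37 °C; DMSO served as basal (EC0) control.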
GALC G270D act: enhancers of human galactocerebrosidase G270D mutant activity in cells. P54803. 145M-Twi-hGALC-G270D cells (Twitcher mouse brain line with human GALC G270D), HMU-beta-Gal fluorescence, 48 h. 45,000 compounds, 0.1% hits. Potency, µM (highest dose often 57.5 µM), most hits filed as activators; further: potency means the concentration at half of the fitted maximal effect; 0% is about no effect; nearly all actives have a fitted effect of over 65% in size
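Fluorogenic HMU-b-Gal hydrolysis (0.1 mM final, pH 5.2 citrate-phosphate with 1 mg/mL sodium taurocholate; carbonate stop buffer) measures mutant GALC activity after compound treatment of live 145M-Twi Twitcher brain cells stably carrying human GALC-G270D, with wild-type GALC line alongside; activation sought.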
NTMT1 inhibitor: inhibitors of human N-terminal methyltransferase NTMT1. Q9BV86. NTMT1 MTase-Glo SAH luminescence, purified enzyme. Potency, µM (series often up to 114 µM), inactives show at the highest dose activity change, negative = inhibition, hits mostly inhibitors. 59,000 compounds, 2.5% hits;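 further: potency means the concentration at half of the fitted maximal effect; plate controls were DMSO vehicle for no effect and no enzyme for full effect; nearly all actives have a fitted effect of over 65% in size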
PTAP-TSG101 blk: inhibitors of HIV-1 PTAP binding to human TSG101, validation; Q99816; Fluorescence polarization, FITC-PTAP peptide/Tsg101, 20 min; Potency, µM (series often up to 115 µM), hits mostly inhibitors; 44,000 tested, under 10 active; further: potency means the concentration at half of the fitted maximal effect; 0% is about no effect
Target sequence (Q99816 whole entry, looked up): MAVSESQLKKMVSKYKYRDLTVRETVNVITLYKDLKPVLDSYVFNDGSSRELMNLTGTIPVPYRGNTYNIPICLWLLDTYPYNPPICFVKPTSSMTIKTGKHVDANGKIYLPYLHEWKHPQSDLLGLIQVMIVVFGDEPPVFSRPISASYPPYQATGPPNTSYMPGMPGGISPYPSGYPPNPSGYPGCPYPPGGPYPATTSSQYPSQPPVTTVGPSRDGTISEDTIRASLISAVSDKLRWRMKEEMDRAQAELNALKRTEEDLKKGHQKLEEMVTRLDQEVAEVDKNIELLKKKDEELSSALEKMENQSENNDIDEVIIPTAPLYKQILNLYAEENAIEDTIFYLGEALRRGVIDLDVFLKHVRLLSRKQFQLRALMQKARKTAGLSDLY
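Fluorescence polarization: Tsg101 binding domain (10 uM final) in 10 mM HEPES pH 7.5, 0.15 M NaCl, 0.01% Tween 20, 3 mM EDTA, 0.1 mM TCEP; compounds pinned; FITC-PTAP peptide 50 nM final; 20 min, r.t.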
* = called active by the depositor; i = inactive; ? = inconclusive; nt = no result given; ! = a repeat was not active; [ ] = remark or other dose. Unless noted, the call rests on the fitted dose curve; in most records, active means well fitted curve in the direction sought with a large enough effect; inconclusive means small, poorly fitted or top-dose-only effect, or another doubt; inactive means no such curve, though single readings can be large; an effect the other way counts as inactive or inconclusive.

SMILES	GALK inhibitor	B2AR arrestin ag	DRV1 agonist	GALC G270D act	NTMT1 inhibitor	PTAP-TSG101 blk
CC(=O)c1c(C)oc2c1cc(NS(=O)(=O)c1ccc(Br)cc1)c1ccccc12	-1.5%	i	80.0*	i	5.3%	i
CCCCC(CC)CNC(=O)CCCCCn1c(=O)[nH]c2ccsc2c1=O (stereo not drawn)	5.5%	i	79.9*	i	2.8%	i
COc1ccc(Cn2c(C(=O)O)c(CNCc3ccc(C)o3)c3ccc(OC)cc32)cc1	0.8%	i	74.6*	i	-1.3%	i
O=C(Cn1c(=O)n(Cc2ccc(F)cc2)c(=O)c2sc3ccccc3c21)NCc1ccccc1Cl	6.7%	i	0.2	i	89.1µM*	i
COC(=O)c1c(-c2ccccc2)no[n+]1[O-]	nt	nt	nt	nt	-4.4%	nt
Cc1ccc(-n2ncc3c(N(CC(C)C)CC(C)C)ncnc32)c(C)c1	-1.2%	i	29.6	i	-3.7%	i
Cc1ccc(C)n1-c1cccc(C(=O)O)c1	nt	nt	nt	nt	2.24µM*	nt
CCC(=O)N1c2ccccc2CC1C(=O)NCCN1CCN(c2cc(Cl)ccc2C)CC1 (stereo not drawn)	0.1%	i	68.5*	i	-4.4%	i
CN(C)c1ccc2cc(C(=O)N[C@@H](CCCN=C(N)CCl)C(=O)NCc3ccccc3)ccc2c1	nt	nt	nt	nt	5.62µM*	nt
NCCS	nt	nt	-14.5	i	31.6µM*	nt
Cc1ccc(Nc2nn3c(=O)c4cc5c(cc4nc3s2)OCO5)cc1Cl	-2.3%	i	2.2	i	-9.0%	i
COc1nnc2ccc(N3CCC(c4ccc(OCCN5CCN(C)C(=O)[C@H]5C)cc4)CC3)nn12	nt	nt	nt	nt	6.9%	nt
O=C(CCCCn1c(=O)[nH]c2ccsc2c1=O)N1CCN(c2cccc(Cl)c2)CC1	6.0%	i	71.9*	i	0.0%	i
Cc1ccccc1-c1ccc(=O)n(CC(=O)NCCc2ccccc2)n1	nt	nt	nt	nt	-18.4%	nt
Cc1cc(C)n2nc(SCC(=O)Nc3cccc(C(F)(F)F)c3)nc2n1	5.9%	i	61.5*	i	-12.1%	i
O=C1/C(=C/c2ccc(O)c(O)c2)Oc2ccccc21	nt	nt	nt	nt	28.2µM*	nt
O=C(NCCc1csc2nc(-c3cccc(F)c3)nn12)c1ccc(Br)o1	-0.4%	i	97.1*	i	-11.7%	i
CCOC(=O)c1csc(Nc2ccc(Cl)cc2)n1	nt	nt	nt	nt	-21.2%[57.5 µM]	nt
Cc1ccc(CNC(=O)c2cc3sccc3n2Cc2ccc(F)cc2)cc1	-1.5%	i	-2.8	i	1.5%	i
COc1ccc(C(=O)CSc2nc(C)cc(C)c2C(=O)Nc2ccccc2C)cc1	2.0%	i	-20.8	i	2.82µM*	i
CCOc1ccccc1NC(=O)Cn1ccn(Cc2ccc(C)cc2)c(=O)c1=O	-0.1%	i	-9.3	i	89.1µM*	i
Cc1ccc(C(N)=O)cc1Nc1nccc(-c2cn(C(C)C)c3cnccc23)n1	nt	nt	nt	nt	11.2µM*	nt
CCc1ccccc1NS(=O)(=O)c1ccc(OC)c2ncccc12	1.4%	i	13.9	i	89.1µM*	i
Nc1nonc1-c1nc2cnccc2n1C1CC1	nt	nt	nt	nt	7.3%	nt
Cc1cccc2sc(N3CCN(C(=O)c4ccco4)CC3)nc12	4.0%	i	8.6	i	3.3%	i
SMILES	GALK inhibitor	B2AR arrestin ag	DRV1 agonist	GALC G270D act	NTMT1 inhibitor	PTAP-TSG101 blk
Cc1cnc(-c2ccccc2C(C)C)nc1NCc1ccc(-n2ccnn2)cc1	nt	nt	nt	nt	15.5%	nt
C=C1CC[C@@]2(OC1)O[C@H]1CC3[C@@H]4CC=C5C[C@H](O[C@H]6OC[C@@H](O)C(O)[C@@H]6O[C@@H]6O[C@@H](C)[C@H](O)[C@@H](O[C@@H]7O[C@H](CO)[C@@H](O)[C@H](O)[C@H]7O)[C@H]6O)C[C@@H](O)[C@]5(C)C4CC[C@]3(C)[C@H]1[C@@H]2C (stereo partly drawn)	nt	nt	nt	nt	13.6%[12.6 µM]	nt
O=C(O)c1ccc(-c2noc(-c3ccccc3F)n2)cc1	nt	nt	nt	nt	22.4µM*	nt
COc1ccccc1OC(C)C(=O)N1CCC(c2nc3ccccc3s2)CC1 (stereo not drawn)	3.8%	i	84.8*	?	-6.1%	i
CN(C)c1ccnc2sc3c(=O)n(N4CCCCCC4)cnc3c12	nt	nt	nt	nt	-7.0%[57.5 µM]	nt
Cc1cc(C)nc(NCc2ccc(O)c3ncccc23)c1	nt	nt	nt	nt	-4.0%	nt
Cc1cc(OCCCS(C)(=O)=O)cc(C)c1-c1cccc(COc2ccc3c(c2)OC[C@H]3CC(=O)O)c1	nt	nt	nt	nt	79.4µM*!	nt
CSc1ncc(C(=O)Nc2ccc(F)cc2F)c(-c2ccccc2)n1	0.7%	i	43.5	i	9.1%	i
NC(=O)CSc1nc2ccc(NC(=O)COc3ccccc3Cl)cc2s1	-1.2%	i	90.3*	i	?	i
CC(=O)c1ccc(NS(=O)(=O)c2ccc3c(c2)NC(=O)CCS3)cc1	-1.0%	i	-9.9	i	10.8%	i
Cc1ccc2[nH]c(CSc3nnc(NC(=O)COc4ccc(F)cc4)s3)cc(=O)c2c1	1.0%	i	11.3	i	9.6%	i
COCCOCCOc1ccc(C2=N[C@@](C)(C(=O)O)CS2)c(O)c1	nt	nt	nt	nt	6.6%[57.5 µM]	nt
Cc1cc2nn(-c3ccc(F)cc3)nc2cc1NC(=O)c1ccc(OC(C)C)cc1	-2.1%	i	-12.7	i	5.0%	i
